# Measurements published in the OligoGym collection.
# Biological target: RAET1E
# Assay: pooled miR-30 sensor sort-seq; sequence = guide strand
# Conditions: shRNA
# Further: reference of the scale not given here.
row,Sequence,sensor-assay potency score (higher = more potent)
1,TTGACCATGTTGTTGTCACTGT,0.253
2,TTTACTGGTGACACTGTCGGTT,0.119
3,TTGACAAAACATCTCGACTTGC,-0.439
4,TTTGATGTCACAAAGGAGCATC,-0.244
5,TTTATAGTGAAGTTGAAGCAAA,-1.04
6,TATCTGAAGCATTTACTGGTGA,0.282
7,TCATGATTAATTACTGTCCAGG,-0.855
8,TTCATGATTAATTACTGTCCAG,-0.655
9,TTACTGGTGACACTGTCGGTTC,-0.629
10,TTCACGTTGACAAAACATCTCG,-0.11
11,TTGTTGTCACTGTTGTACTGAA,-0.561
12,TTCCATGTCTCCTTGATCTTAC,-0.262

# Biological target: RAI2
# Assay: as above
# Conditions: shRNA
row,Sequence,sensor-assay potency score (higher = more potent)
1,TTGTTGTGGATGGTACTGGAGG,-0.912
2,TTCTTTAACTTTATGCTCCGGT,0.268
3,TTCAGAACTCTGAGGCACCGGG,-0.474
4,TTTTCAGCCTTGACTTCGCCGC,-0.377
5,TTTCTTTAACTTTATGCTCCGG,-0.775
6,TTGAAGGAGAAGTTTTTGGTGG,-0.107
7,TCGGATTGAGCTCTGGTGCGGA,-0.201
8,TTGAGCTCTGGTGCGGAGCTTC,-0.528
9,TTTAACTTTATGCTCCGGTTTT,-1.48
10,TCAGCCTTGACTTCGCCGCTGG,-0.358
11,TTTATAAAACCAATGCACCTTT,-0.626
12,TCGACAGAGACAATGACCTTGG,-0.196

# Biological target: RANBP9
# Assay: as above
# Conditions: shRNA
row,Sequence,sensor-assay potency score (higher = more potent)
1,TACTACAACTTTCAAAACCTGA,-0.44
2,TTTTGTATCATGGTCTGCCATT,-1.46
3,TTGGACTACTAAAAGGTCGAGG,-0.167
4,TAACAGGATAACTGTCTTGAGA,-1.15
5,TAACTGTCTTGAGACTTTGGAC,-0.743
6,TTCGGTGTCACAATCTTCCATT,-0.713
7,TTGCTTGCAGCTCTCGTCCAAA,-0.93
8,TTTCTTTCAAGTAAACTTGGGT,-0.134
9,TAGCTGAACTTGTCCTTCGGGC,-0.541
10,TAGTAGACTGAATGCATCCTTC,-0.448
11,TAATTCTTCTAGAACGGTCTGG,0.443

# Biological target: RANGAP1
# Assay: as above
# Conditions: shRNA
row,Sequence,sensor-assay potency score (higher = more potent)
1,TTTCCGGTGACATTCGGTCAGA,-1.19
2,TTCAACTCCGACTTCTTCTCTA,0.789
3,TTGGAGTTGAAGGACGAGGAGT,-0.814
4,TTGAGTTTGAGGCTCTTGCCTT,-0.514
